Reference: PubChem BioAssay AID1159580 (chemical genetic matrix, 2015)
Where “and” joins values, the source holds several entries; their conditions need not be identical. Identical values can stand only once. In all, about 5,500 compounds went through this assay and about 2,000 (36%) were called active. Another 18% or so got no clear call; they are omitted. Rule as the data show it: active = normalized growth mostly below about 0.91 (no sharp cut-off); inconclusive = no clear call, values can overlap the other calls; inactive = mostly above about 0.92. Some of the results follow.

Assay: chemical genetic growth profiling, strain panel (AID 1159580);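 also: tested at 20 µM; growth read once vehicle control cultures reached saturation at 30 °C; 1 = growth at the plate median or of vehicle wells; lower values mean less growth of the strain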
Settings: S. cerevisiae deletion strains, growth OD

Measured: normalized growth

S=C=NCc1ccccc1
active: locus YAL013W, strain DEP1, active compounds read low 0.0579 | locus YAL021C, strain ccr4, active compounds read low 0.661 | locus YAL026C, strain drs2, active compounds read low 0.0761 | locus YAL030W, strain snc1, active compounds read low 0.0648 | locus YBL061C, strain skt5, active compounds read low 0.079 | locus YBR009C, strain hhf1, active compounds read low 0.0753 | locus YBR021W, strain FUR4, active compounds read low 0.17 | locus YBR023C, strain chs3, active compounds read low 0.0813 | locus YBR171W, strain sec66, active compounds read low 0.117 | locus YBR229C, strain ROT2, active compounds read low 0.0461 | locus YBR231C, strain swc5, active compounds read low 0.0718 | locus YBR279W, strain paf1, active compounds read low 0.0918 | locus YCL011C, strain gbp2, active compounds read low 0.0749 | locus YCL016C, strain dcc1, active compounds read low 0.0958 | locus YCL029C, strain bik1, active compounds read low 0.0592 | locus YCL061C, strain MRC1, active compounds read low 0.0833 | locus YCL069W, strain vba3, active compounds read low 0.0787 | locus YCR088W, strain abp1, active compounds read low 0.069 | locus YDL005C, strain med2, active compounds read low 0.583 | locus YDL035C, strain GPR1, active compounds read low 0.0548 | locus YDL040C, strain nat1, active compounds read low 0.139 | locus YDL074C, strain BRE1, active compounds read low 0.0981 | locus YDL101C, strain DUN1, active compounds read low 0.0649 | locus YDL134C, strain PPH21, active compounds read low 0.0517 | locus YDL185W, strain tfp1, active compounds read low 0.0574 | locus YDL192W, strain arf1, active compounds read low 0.0627 | locus YDR001C, strain nth1, active compounds read low 0.07 | locus YDR069C, strain doa4, active compounds read low 0.143 | locus YDR101C, strain arx1, active compounds read low 0.0574 | locus YDR137W, strain rgp1, active compounds read low 0.616 | locus YDR150W, strain NUM1, active compounds read low 0.0586 | locus YDR159W, strain sac3, active compounds read low 0.275 | locus YDR162C, strain NBP2, active compounds read low 0.0541 | locus YDR195W, strain ref2 0.187 | locus YDR297W, strain sur2, active compounds read low 0.068 | locus YDR318W, strain mcm21, active compounds read low 0.0636 | locus YDR334W, strain swr1, active compounds read low 0.0851 | locus YDR335W, strain msn5, active compounds read low 0.0739 | locus YDR388W, active compounds read low 0.061 | locus YDR392W, strain spt3, active compounds read low 0.112 | locus YDR502C, strain sam2, active compounds read low 0.0605 | locus YEL003W, strain gim4, active compounds read low 0.0605 | locus YEL037C, strain rad23, active compounds read low 0.178 | locus YEL061C, strain CIN8 (second series), active compounds read low 0.0786 | locus YEL061C, strain CIN8, active compounds read low 0.05 | locus YER015W, strain faa2, active compounds read low 0.0762 | locus YER016W, strain bim1, active compounds read low 0.081 | locus YER110C, active compounds read low 0.0778 | locus YER111C, strain swi4, active compounds read low 0.0829 | locus YER155C, strain BEM2 (second series), active compounds read low 0.0957 | locus YER155C, strain BEM2, active compounds read low 0.0627 | locus YER167W, strain BCK2, active compounds read low 0.0526 | locus YFR010W, strain ubp6, active compounds read low 0.136 | locus YGL078C, strain dbp3, active compounds read low 0.0565 | locus YGL086W, strain mad1, active compounds read low 0.0589 | locus YGL167C, strain pmr1, active compounds read low 0.393 | locus YGL173C, strain kem1, active compounds read low 0.214 | locus YGL227W, strain vid30, active compounds read low 0.072 | locus YGL240W, strain doc1, active compounds read low 0.203 | locus YGL248W, strain PDE1, active compounds read low 0.0468 | locus YGL253W, strain hxk2, active compounds read low 0.0793 | locus YGR078C, strain PAC10, active compounds read low 0.0557 | locus YGR135W, strain pre9, active compounds read low 0.066 | locus YGR229C, strain SMI1, active compounds read low 0.0658 | locus YGR252W, strain gcn5, active compounds read low 0.176 | locus YHR013C, strain ard1, active compounds read low 0.175 | locus YHR027C, strain rpn1, active compounds read low 0.103 | locus YHR030C, strain SLT2, active compounds read low 0.0491 and 0.174 | locus YHR079C, strain IRE1 (second series), active compounds read low 0.0547 | locus YHR079C, strain IRE1, active compounds read low 0.181 | locus YHR094C, strain hxt1, active compounds read low 0.0577 | locus YHR129C, strain ARP1, active compounds read low 0.0553 | locus YHR142W, strain chs7, active compounds read low 0.0817 | locus YHR200W, strain rpn10, active compounds read low 0.0598 | locus YIL066C, strain RNR3, active compounds read low 0.0519 | locus YIL073C, strain SPO22, active compounds read low 0.132 | locus YIL125W, strain kgd1, active compounds read low 0.0561 | locus YIR030C, strain dcg1, active compounds read low 0.0588 | locus YJL092W, strain hpr5, active compounds read low 0.08 | locus YJL095W, strain BCK1 (second series), active compounds read low 0.0601 | locus YJL095W, strain BCK1, active compounds read low 0.0573 and 0.268 | locus YJL115W, strain asf1, active compounds read low 0.123 | locus YJL129C, strain trk1, active compounds read low 0.257 | locus YJL134W, strain LCB3, active compounds read low 0.0484 | locus YJL154C, strain vps35, active compounds read low 0.165 | locus YJL164C, strain tpk1, active compounds read low 0.0744 | locus YJL166W, strain qcr8, active compounds read low 0.0848 | locus YJL168C, strain set2, active compounds read low 0.0599 | locus YJL187C, strain SWE1 (second series), active compounds read low 0.0487 | locus YJL187C, strain SWE1, active compounds read low 0.0904 | locus YJR043C, strain POL32, active compounds read low 0.0693 | locus YJR066W, strain TOR1, active compounds read low 0.735
